# Measured values reported in PubChem BioAssay (NCATS).
# Inconclusive results are not listed. Entries that show only a call come without a potency. Activity calls are given as the source filed them. The call rests on the fitted dose curve; in most records, active means well fitted curve in the direction sought with a large enough effect; inconclusive means small, poorly fitted or top-dose-only effect, or another doubt; inactive means no such curve, though single readings can be large; an effect the other way counts as inactive or inconclusive.
# Target: Aldehyde dehydrogenase, mitochondrial (Homo sapiens) (UniProt P05091)
# Assay: qHTS for Inhibitors of the Aldehyde Dehydrogenase Family (ALDH2) Primary screen (AID 2061308); further: nearly all actives have a fitted effect of over 55% in size
# Conditions: ALDH2 enzyme inhibition qHTS, 1536-well; series mostly up to 56 µM
row,Compound,Potency
1,COc1cccc(NC(=O)C(OC(=O)CNC(=O)c2ccccc2)c2ccccc2)c1 (stereo not given),inactive
2,Cc1cc(C)nc(NC(=S)N2CCN(c3ccc(N4CCCC4)nn3)CC2)c1,inactive
3,Cc1ccccc1S(=O)(=O)N1CCc2cc(-c3nc(NC(=O)Cc4ccc5c(c4)OCO5)sc3C)ccc21,inactive
4,Cc1ccc(CNc2nc(-c3ccccc3C(F)(F)F)nc3ccccc23)cc1,inactive
5,O=C(OCC#CCSc1nnc(-c2ccccc2Cl)o1)c1ccc(F)cc1,inactive
6,Cc1ccc(S(=O)(=O)Nc2cnccc2C(=O)Nc2nc(-c3cccc(F)c3)cs2)cc1,inactive
7,Cc1ccc(NS(=O)(=O)c2ccc3c(c2)CCC(=O)N3)cc1F,inactive
8,CN(C)c1ccc2nc(NC(=S)N3CCN(c4cccc(C(F)(F)F)c4)CC3)sc2c1,inactive
9,Cc1sc(C)c2c1C(=O)NS2(=O)=O,inactive
10,Cc1occc1CNc1ncnc2ccc(-c3ccc4c(c3)OCO4)cc12,inactive
11,Cc1csc(CNc2ncnc3ccc(-c4ccc5c(ccn5C)c4)cc23)c1,inactive
12,NC(=O)C1CCN(c2nc(-c3ccccc3)cs2)CC1,inactive
13,O=C(Nc1ccc(-c2ccncc2)nc1)c1cccs1,inactive
14,Cn1nnnc1Sc1ncnc2scc(-c3cccc(C#N)c3)c12,inactive
15,C=C(C)C(=O)OC1[C@@H]2C(=C)C(=O)O[C@@H]2C[C@@H](C)[C@@H]2C=CC(=O)[C@@]12C (stereo not given in full),inactive
16,Cc1cnc(-c2ccccc2C(C)C)nc1NCc1ccc(-c2nn[nH]n2)cc1,inactive
17,COc1ccc(OC)c(C2=Nn3c(nnc3-c3ccccc3C)SC2)c1,inactive
18,COc1cc(O)c(C(CC(=O)N2CC(C)CC(C)C2)c2ccc(O)cc2)c(OC)c1 (stereo not given),inactive
19,Cc1cc(C)nc(NC(=S)N2CCN(c3ccc(F)c(F)c3)CC2)c1,inactive
20,O=C(Nc1ccc2ccccc2c1)Nc1nnc(-c2ccccc2Cl)s1,inactive

row,Compound,Potency
1,CC(=O)c1ccccc1-c1ncc(C)c(NCC2CCN(c3cccnc3)CC2)n1,inactive
2,O=C(OCC#CCSc1nnc(-c2ccc3ccccc3c2)o1)c1cc2ccccc2s1,inactive
3,Cc1ccc(OCCn2c(CCNC(=O)c3ccccc3C)nc3ccccc32)cc1,inactive
4,O=C1CCCC2=C1C(c1[nH]ncc1Cl)N=C(Nc1nc3c(Cl)cccc3o1)N2 (stereo not given),inactive
5,O=C1CCc2cc(S(=O)(=O)Nc3cccc(Cl)c3)ccc2N1,inactive
6,O=C(Nc1nnc(-c2ccco2)o1)c1ccncc1,inactive
7,COc1ccc(NC(=O)CSc2nnc(-c3cccc(S(=O)(=O)N4CCCC4)c3)n2-c2ccccc2)cc1,inactive
8,COc1ccc(C2Nc3ccccc3C(=O)N2CCCN(C)C)cc1COc1c(C)cc(NC(C)=O)cc1C (stereo not given),inactive
9,COc1ccc(OC)c(-c2nnc(NC(=O)Nc3ccc4ccccc4c3)s2)c1,inactive
10,Cn1c2ccsc2c2ncn(Cc3ccc(F)cc3)c(=O)c21,inactive
11,CN1CCOc2cc(S(=O)(=O)N3CCN(S(=O)(=O)c4c(F)cccc4F)CC3)cnc21,inactive
12,N#Cc1cnc(NS(=O)(=O)c2ccc(NC(=O)Cc3ccc(F)c(Cl)c3)cc2)s1,inactive
13,CCOC(=O)c1c(CNCc2ccccc2F)c2sc(C)cc2n1C,inactive
14,Cc1ccc(-c2cc(C(=O)NCc3ccccc3)c3ccccc3n2)cc1C,inactive
15,C[C@@H]1CC[C@]2(C(=O)O)CC[C@]3(C(=O)O)C(=CCC4[C@@]5(C)CC[C@H](O[C@@H]6O[C@@H](C)[C@H](O[C@@H]7O[C@H](CO)[C@@H](O)[C@H](O)[C@H]7O)[C@@H](O)[C@H]6O)C(C)(C)C5CC[C@]43C)C2[C@H]1C (stereo not given in full),inactive
16,O=C(CCCc1ccccc1)NC(c1ccco1)c1cc(Cl)c2cccnc2c1O (stereo not given),inactive
17,O=C(Nc1ccc2sccc2c1)Nc1nnc(-c2ccncc2)s1,inactive
18,N#Cc1ccc(C[C@H](C(=O)O)N2C(=O)c3ccc(C(=O)O)cc3C2=O)cc1,inactive
19,O=c1[nH]cnc2c1ncn2[C@H]1CC[C@@H](CO)O1,inactive
20,O=C1c2ccccc2C(=O)N1c1ccc2ncccc2c1,inactive

# Target: Retinaldehyde dehydrogenase 3 (Homo sapiens) (UniProt P47895)
# Assay: qHTS for Inhibitors of the Aldehyde Dehydrogenase Family (ALDH1A3) Primary screen (AID 2061315)
# Conditions: ALDH inhibition qHTS; series mostly up to 56 µM
row,Compound,Potency
1,COc1cccc(NC(=O)C(OC(=O)CNC(=O)c2ccccc2)c2ccccc2)c1 (stereo not given),inactive
2,Cc1cc(C)nc(NC(=S)N2CCN(c3ccc(N4CCCC4)nn3)CC2)c1,inactive
3,Cc1ccccc1S(=O)(=O)N1CCc2cc(-c3nc(NC(=O)Cc4ccc5c(c4)OCO5)sc3C)ccc21,inactive
4,Cc1ccc(CNc2nc(-c3ccccc3C(F)(F)F)nc3ccccc23)cc1,inactive
5,O=C(OCC#CCSc1nnc(-c2ccccc2Cl)o1)c1ccc(F)cc1,inactive
6,Cc1ccc(S(=O)(=O)Nc2cnccc2C(=O)Nc2nc(-c3cccc(F)c3)cs2)cc1,inactive
7,Cc1ccc(NS(=O)(=O)c2ccc3c(c2)CCC(=O)N3)cc1F,inactive
8,CN(C)c1ccc2nc(NC(=S)N3CCN(c4cccc(C(F)(F)F)c4)CC3)sc2c1,inactive
9,Cc1sc(C)c2c1C(=O)NS2(=O)=O,inactive
10,Cc1occc1CNc1ncnc2ccc(-c3ccc4c(c3)OCO4)cc12,inactive
11,Cc1csc(CNc2ncnc3ccc(-c4ccc5c(ccn5C)c4)cc23)c1,inactive
12,NC(=O)C1CCN(c2nc(-c3ccccc3)cs2)CC1,inactive
13,O=C(Nc1ccc(-c2ccncc2)nc1)c1cccs1,inactive
14,Cn1nnnc1Sc1ncnc2scc(-c3cccc(C#N)c3)c12,inactive
15,C=C(C)C(=O)OC1[C@@H]2C(=C)C(=O)O[C@@H]2C[C@@H](C)[C@@H]2C=CC(=O)[C@@]12C (stereo not given in full),inactive
16,Cc1cnc(-c2ccccc2C(C)C)nc1NCc1ccc(-c2nn[nH]n2)cc1,inactive
17,COc1ccc(OC)c(C2=Nn3c(nnc3-c3ccccc3C)SC2)c1,inactive
18,COc1cc(O)c(C(CC(=O)N2CC(C)CC(C)C2)c2ccc(O)cc2)c(OC)c1 (stereo not given),inactive
19,Cc1cc(C)nc(NC(=S)N2CCN(c3ccc(F)c(F)c3)CC2)c1,inactive
20,O=C(Nc1ccc2ccccc2c1)Nc1nnc(-c2ccccc2Cl)s1,inactive

row,Compound,Potency
1,CC(=O)c1ccccc1-c1ncc(C)c(NCC2CCN(c3cccnc3)CC2)n1,inactive
2,O=C(OCC#CCSc1nnc(-c2ccc3ccccc3c2)o1)c1cc2ccccc2s1,inactive
3,Cc1ccc(OCCn2c(CCNC(=O)c3ccccc3C)nc3ccccc32)cc1,inactive
4,O=C1CCCC2=C1C(c1[nH]ncc1Cl)N=C(Nc1nc3c(Cl)cccc3o1)N2 (stereo not given),inactive
5,O=C1CCc2cc(S(=O)(=O)Nc3cccc(Cl)c3)ccc2N1,inactive
6,O=C(Nc1nnc(-c2ccco2)o1)c1ccncc1,inactive
7,COc1ccc(NC(=O)CSc2nnc(-c3cccc(S(=O)(=O)N4CCCC4)c3)n2-c2ccccc2)cc1,inactive
8,COc1ccc(C2Nc3ccccc3C(=O)N2CCCN(C)C)cc1COc1c(C)cc(NC(C)=O)cc1C (stereo not given),inactive
9,COc1ccc(OC)c(-c2nnc(NC(=O)Nc3ccc4ccccc4c3)s2)c1,inactive
10,Cn1c2ccsc2c2ncn(Cc3ccc(F)cc3)c(=O)c21,inactive
11,CN1CCOc2cc(S(=O)(=O)N3CCN(S(=O)(=O)c4c(F)cccc4F)CC3)cnc21,inactive
12,N#Cc1cnc(NS(=O)(=O)c2ccc(NC(=O)Cc3ccc(F)c(Cl)c3)cc2)s1,inactive
13,CCOC(=O)c1c(CNCc2ccccc2F)c2sc(C)cc2n1C,inactive
14,Cc1ccc(-c2cc(C(=O)NCc3ccccc3)c3ccccc3n2)cc1C,inactive
15,C[C@@H]1CC[C@]2(C(=O)O)CC[C@]3(C(=O)O)C(=CCC4[C@@]5(C)CC[C@H](O[C@@H]6O[C@@H](C)[C@H](O[C@@H]7O[C@H](CO)[C@@H](O)[C@H](O)[C@H]7O)[C@@H](O)[C@H]6O)C(C)(C)C5CC[C@]43C)C2[C@H]1C (stereo not given in full),inactive
16,O=C(CCCc1ccccc1)NC(c1ccco1)c1cc(Cl)c2cccnc2c1O (stereo not given),inactive
17,O=C(Nc1ccc2sccc2c1)Nc1nnc(-c2ccncc2)s1,inactive
18,N#Cc1ccc(C[C@H](C(=O)O)N2C(=O)c3ccc(C(=O)O)cc3C2=O)cc1,inactive
19,O=c1[nH]cnc2c1ncn2[C@H]1CC[C@@H](CO)O1,inactive
20,O=C1c2ccccc2C(=O)N1c1ccc2ncccc2c1,inactive
